# Screening data as filed in PubChem.
# Shown are actives, neighbours in structure and some others; about 3.1% of the full set was active somewhere.
# Tb PFK block – T. brucei PFK enzyme inhibition; Potency, µM (series often up to 57.5 µM), for inactives: at the highest dose activity, negative = inhibition, actives largely listed as inhibitors; T. brucei PFK, ADP-Glo luminescence; 0.17% of 330,000 active; AID 485367;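 further: 0% = uninhibited 1x PFK enzyme wells and -100% = no-enzyme wells; nearly all actives have a fitted effect of over 60% in size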
#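 In TEA buffer at pH 8.0 with 5 mM MgCl2, enzyme (1.25 nM) converted F6P (0.5 mM) and ATP (0.1 mM) for 45 min at room temperature. ADP product was read by luciferase luminescence.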
# VDR inhibitor – vitamin D3 receptor (human) inhibition | VDR-SRC2-3 peptide fluorescence polarization, 2 h | Potency, µM, for inactives: max response, negative = inhibition, hits mostly inhibitors | P11473 | 0.93% of 400,000 active; further: on the % scale 0 is the no-effect control and ±100 the full control effect
# Target sequence (P11473 whole entry, looked up): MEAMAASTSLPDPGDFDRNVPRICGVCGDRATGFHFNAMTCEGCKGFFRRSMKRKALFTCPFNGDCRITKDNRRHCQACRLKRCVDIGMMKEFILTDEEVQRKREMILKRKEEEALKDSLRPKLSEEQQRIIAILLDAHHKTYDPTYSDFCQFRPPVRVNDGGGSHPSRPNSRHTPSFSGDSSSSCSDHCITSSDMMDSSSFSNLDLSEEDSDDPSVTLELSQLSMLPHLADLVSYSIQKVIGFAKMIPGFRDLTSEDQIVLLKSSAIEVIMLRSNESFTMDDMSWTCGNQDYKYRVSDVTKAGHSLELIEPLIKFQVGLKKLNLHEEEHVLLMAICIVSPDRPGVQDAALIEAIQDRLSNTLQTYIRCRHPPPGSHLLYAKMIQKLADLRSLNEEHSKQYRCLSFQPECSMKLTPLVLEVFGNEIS
#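 Fluorescence polarization assay of small-molecule disruption of VDR binding to coregulator peptide SRC2-3. Compounds and controls pin-transferred, then read after 2 h incubation at ambient room temperature.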
# TDP1 inh – blocks human tyrosyl-DNA phosphodiesterase 1 | Q9NUW8 | recombinant TDP1, AlphaScreen DNA substrate cleavage | Potency, µM (highest dose often 130 µM), for inactives: top-dose activity change, negative = inhibition, hits mostly inhibitors | 0.28% of 350,000 active; further: on the % scale 0 is the no-effect control and ±100 the full control effect; nearly all actives have a fitted effect of over 40% in size
#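 Enzyme-compound mixtures sat 15 min at room temperature, followed by a 5 min reaction with 15 nM final substrate and 10 min with AlphaScreen beads. Recombinant human Tdp1 was used at 1 nM final.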
# ASM inhibitor – human S-ASM enzyme inhibition; Potency, µM (titrated, usually from 57.5 µM), without a hit: at the top dose activity change, negative = inhibition, hits mostly inhibitors; placental ASM, HMU-PC fluorogenic substrate, 60 min; 0.006% of 340,000 active; AID 504937
#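 Human placenta-derived ASM enzyme was preincubated with compound for 10 minutes at room temperature, then given fluorogenic substrate HMU-PC0 (9 uM final) for 60 minutes at 37 °C; a pH 10 stop preceded fluorescence reading at Ex 386/Em 447 nm.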
# Pin1 inh – human Pin1 inhibition | 0.009% of 390,000 active | Pin1 FP peptide displacement, HiFluor488, 10 min | Potency, µM (series often up to 115 µM), without a hit: at the top dose activity, negative = inhibition, usual class: inhibitors | Q13526 | AID 504891; active means well fitted inhibition curve with a large enough effect in the polarisation, with a control signal flat, not every such curve was filed as active; inconclusive means small, poorly fitted or top-dose-only effect, or effect the other way, or a change in a side signal; inactive means no such curve, though single readings can be large or run the other way; the % refers to the polarisation; further: on the % scale 0 is the no-effect control and ±100 the full control effect
# Target sequence (Q13526 whole entry, looked up): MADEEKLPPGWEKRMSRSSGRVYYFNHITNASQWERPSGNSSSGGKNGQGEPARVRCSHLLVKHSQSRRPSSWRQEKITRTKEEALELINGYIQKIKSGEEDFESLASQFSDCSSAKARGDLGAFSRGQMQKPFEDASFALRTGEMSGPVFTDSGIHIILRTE
# PLK1 PBD block – inhibitors of human PLK1 polo-box domain binding. 2.8% of 360,000 active. P53350. Plk1 PBD binding of FITC phosphopeptide, fluorescence polarization. Potency, µM, for the others: max response, negative = inhibition, actives largely listed as inhibitors. AID 720504; further: series mostly up to about 57 µM; on the % scale 0 is the no-effect control and ±100 the full control effect; nearly all actives have a fitted effect of over 65% in size
# * = called active by the depositor; i = inactive; ? = inconclusive; . = no result given; [ ] = dose if it differs, or a comment. Unless noted, the call rests on the fitted dose curve; in most records, active means well fitted curve in the direction sought with a large enough effect; inconclusive means small, poorly fitted or top-dose-only effect, or another doubt; inactive means no such curve, though single readings can be large; an effect the other way counts as inactive or inconclusive. Potency means the concentration at half of the fitted maximal effect.
SMILES,Tb PFK block,VDR inhibitor,TDP1 inh,ASM inhibitor,Pin1 inh,PLK1 PBD block
COc1ccc(-c2ccc(SCC(=O)Nc3nccs3)nn2)cc1OC,-2%,-3%,79µM*,-1%,6%,-6%
Cc1ccccc1Nc1cc(C(=O)NCC2CCCO2)c2ccccc2n1 (stereo unspecified),3%,?,4%,3%,-1%,11µM*
O=C(O)C1C2C=CC(CC2)C1C(=O)O (stereo unspecified),?,26%,10µM*,2%,-18%,?
Fc1cccc(/C=N/Nc2nncc3ccccc23)c1,-4%,?,.,-3%,1%,21µM*
O=[N+]([O-])c1cccc(S(=O)(=O)N2CCCCC2)c1,2%,-8%,.,7%,-2%,4%
Nc1ccc(Nc2ccccc2)c(S(=O)(=O)O)c1,-5%,9%,56µM*,38%,-9%,-28%
CC1(C)O[C@@H]2C[C@H]3[C@@H]4CCC5=CC(=O)C=C[C@]5(C)[C@H]4C(O)C[C@]3(C)[C@]2(C(=O)CO)O1 (stereo partly specified),.,2%,.,.,.,.
COc1ccc(OCC(=O)Nc2cc(-c3nn(C)c(=O)c4ccccc34)ccc2OC)cc1,-4%,12%,2%,0%,?,-14%
O=C(NCc1ccco1)c1cc2cc3ccc(Cl)cc3nc2o1,3%,-12%,5%,1%,112%,-16%
Cc1cc(NC(=O)c2ocnc2C)no1,3%,?,-14%,0%,-3%,24µM*
Cc1nnc(CN(C)c2ncnc3ccc(-c4ccc5c(c4)OCO5)cc23)o1,.,.,-2%,.,?,.
CC(=O)c1cccc(NC(=O)N2CCCC2C(=O)Nc2ccc3c(c2)OCO3)c1 (stereo unspecified),1%,-5%,1%,2%,2%,30µM*
O=C(O)CN1C(=O)/C(=C/c2ccc(N3CCCCC3)o2)SC1=S,-14%,?,50µM*,9%,?,-6%
COc1cc(OC)c(C2CC(=O)N3CN(c4ccccc4)CSC3=C2C#N)cc1OC (stereo unspecified),-25%,10µM*,6%,0%,-6%,27µM*
CCOc1ccccc1NC(=O)CN1CCCCCC1,-2%,6%,14µM*,2%,-13%,-4%
CSc1ccccc1NC(=O)CN(C)Cc1c(O)ccc2ccccc12,0%,?,4%,18%,0%,11µM*
CCC(C(=O)O)C1OC(C(C)C(O)C(C)C(=O)C(CC)C2OC3(C=CC(O)C4(CCC(C)(C5CCC(O)(CC)C(C)O5)O4)O3)C(C)CC2C)C(C)CC1C (stereo unspecified),.,1%,.,.,.,.
CCCN1C(=S)SC(C)(C)C1/[N+]([O-])=C/c1cccnc1 (stereo unspecified),-1%,-4%,6%,3%,1%,24µM*
Cc1cc2c(s1)c1cnn(Cc3ccccc3Cl)c(=O)c1n2C,.,.,1%,.,4%,.
CSc1cccc(NC(=O)c2c(Cl)cnn2C)c1,.,6%,-1%,-1%,-1%,-14%
Nc1nonc1-n1nnc(C(=O)N/N=C/c2cccc(F)c2)c1CN1CCCC1,.,-11%,.,-1%,-6%,-10%
COc1ccccc1N1CCN(C(CNC(=O)C(=O)NCCc2ccccc2)c2cccnc2)CC1 (stereo unspecified),.,1%,0%,.,-10%,.
CC(C)(C)OC(=O)[C@H](Cc1ccccc1)NC(=O)c1nc[nH]c1C(=O)N1CCN(c2ccccc2)CC1,2%,?,.,-16%,0%,21µM*
COc1ccc(N2C(=O)C(CC(=O)Nc3ccccc3)N(CCC3=CCCCC3)C2=O)cc1 (stereo unspecified),.,15%,4%,.,1%,.
CCOC(=O)c1c(NC(=O)c2noc(C)c2[N+](=O)[O-])sc(C(C)=O)c1C,1%,-13%,8%,-12%,10%,24µM*
SMILES,Tb PFK block,VDR inhibitor,TDP1 inh,ASM inhibitor,Pin1 inh,PLK1 PBD block
CCn1c(COc2ccccc2C)nnc1SCC(=O)NC1CCCC1,-3%,8%,6%,3%,6%,-4%
Cc1cc(SCC(=O)N/N=C/c2ccc(O)c(O)c2O)c(C)cc1Br,-17%,-18%,9%,-16%,-4%,6µM*
COCCN=c1scc(-c2ccco2)n1/N=C/c1ccc(O)c(O)c1O,-16%,-6%,-1%,-7%,?,6.7µM*
COc1cc(/C=C2/C(=O)N(c3ccc(C(=O)O)cc3)N=C2C)cc(OC)c1O,5%,-1%,.,6%,?,40%
CC(C)(C)c1cc(O)c(C(C)(C)C)cc1O,.,28µM*,11%,.,.,.
FC(F)(F)c1ccccc1/C=N/n1c(C2CCCCC2)n[nH]c1=S,-3%,-10%,.,-7%,1%,27µM*
COc1cc(/C=C2/SC(=S)N(Cc3ccccc3)C2=O)cc(Cl)c1O,-17%,-25%,.,-26%,?,-33%
COc1ccccc1N(O)C1CC(=O)N(c2ccc(Br)cc2)C1=O (stereo unspecified),0%,50µM*,-2%,-5%,-1%,3µM*
Cc1cccc(NC(=O)CSc2nnc(-c3cccs3)o2)c1,.,-2%,-3%,.,-3%,.
Fc1ccc2[nH]c3c(NCc4ccco4)ncnc3c2c1,.,-8%,6%,.,5%,.
Cc1ccc(-c2nn(CCC(=O)O)cc2/C=C\C(=O)c2ccc(Br)cc2)cc1,4%,35µM*,0%,-4%,?,38µM*
COc1cccc(-c2csc(-c3c(N)c(C(=O)c4ccccc4)n4ccccc34)n2)c1,.,8%,-5%,.,?,.
O=C(Nc1ccc2c(c1)CCC2)c1cnn2c1NC(=C1CC1)C=C2C(F)F,.,-6%,.,.,6%,.
COc1ccc2c(C#CCCO)c(-c3ccc(S(C)(=O)=O)cc3)sc2c1,3%,-8%,-3%,i,-2%,27µM*
CCCc1nnc(SCC(=O)N2CCOCC2)n1CCCOC,0%,-15%,4%,3%,6%,17µM*
CCCCn1cnc2cc(NCc3ccccc3Cl)ccc21,.,-14%,14%,.,?,.
CC(O)CCC(=O)NCCNC(=O)CCC(C)O (stereo unspecified),-3%,?,-1%,1%,-2%,11µM*
CN(C)c1ccc(N=Cc2ccco2)cc1,-12%,2µM*,1%,0%,11%,-10%
C=CC(C1=CC(=O)C(OC)=CC1=O)c1ccc(OC)cc1 (stereo unspecified),.,11µM*,18%,.,.,.
Cc1cccc(-n2ncc3c2CCCC3NC(=O)CCc2ccncc2)c1C (stereo unspecified),-3%,-14%,0%,-1%,5%,-6%
COC(=O)c1ccc(-n2c(C)cc(C(=O)CCl)c2C)cc1,8%,79µM*,8%,-2%,7%,?
CCCn1c(=O)c2sccc2n2c(CCCC(=O)N3CCN(c4ccccc4)CC3)nnc12,.,-1%,-5%,.,-2%,.
O=C(NCCCN1CCCCC1)C1CCN(c2ncnc3c2nc2n3CCCCC2)CC1,2%,?,0%,3%,-1%,27µM*
O=C(COc1ccc(F)cc1)Nc1nc(-c2ccccn2)cs1,1%,-12%,8%,.,-2%,?
